Bioassay records (PubChem BioAssay)
Shown are actives, neighbours in structure and some others; about 2.7% of the full set was active somewhere.
KDM5B inhibitor – KDM5B demethylase inhibition; KDM5B demethylase, FDH-coupled NADH fluorescence (FDH is formaldehyde dehydrogenase); Potency, µM (doses to about 57.7 µM), actives largely listed as inhibitors; 220,000 compounds, 2.6% hits; active = well fitted inhibition curve with a large enough effect; inconclusive = small, poorly fitted or top-dose-only effect; inactive = no such curve, though single readings can be large or run the other way; also: potency is read from the fitted curve at half-maximal effect; 0% is about no effect; nearly all actives have a fitted effect of over 70% in size
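KDM5BΔAP (200 nM final) in 50 mM HEPES pH 7.5, 0.01% Tween-20 was preincubated 10 min at RT with compound over a concentration range. Substrate mix (H3K4me3 12.5 µM, α-KG 25 µM, Fe²⁺, ascorbate, NAD⁺, FDH) was added, and NADH fluorescence change over 30 min gave dose-response curves.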
IP6K1 inh – inhibitors of human IP6K1 | Q92551 | 140,000 compounds, 0.81% hits | IP6K1 kinase, ADP-Glo luminescence, 2 h; hits give low values | activity change, % (series mostly up to about 58 µM); in the data active = activity change below about -25%; also: % is scaled to controls: 0 for no effect and ±100 for the full control effect
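ADP-Glo luminescence measures ADP made by human IP6K1 during a 2 h RT reaction with ATP/IP6 (mix at 1.3 mM/130 uM); top library doses 57.5 and 19.1 uM final.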
Starred values were filed as active, the others as inactive; i = inactive; ? = inconclusive; . = no result shown.

SMILES	KDM5B inhibitor	IP6K1 inh
O=c1c2cnn(-c3ccc(F)cc3)c2ncn1CC(O)COc1ccc(Cl)cc1Cl (stereo not given)	i	.
CC(C)CCNC(=O)C(=O)N1CCN(C(=O)c2cc3ccccc3[nH]2)CC1	i	.
CN(C)CCNC(=O)C(C)(C)Oc1nn(CC2CCOCC2)c2ccccc12	32µM*	0
COC(=O)C1=C(c2ccccc2)c2cc(Cl)ccc2S(=O)(=O)N1CC(=O)Nc1cccc(C)c1	i	.
O=C(COc1ccccc1)N1CCC2(CC1)CN(c1ncccn1)CC2CO (stereo not given)	22µM*	6
CCOc1ccccc1C(=O)N1CCC2(CC1)CN(c1ncccn1)CC2CO (stereo not given)	32µM*	7
CC(=O)N1CCCC1c1nnc2n1CCNC2 (stereo not given)	?	-5
Cn1nc(C(=O)OCCOc2cccc(Cl)c2)c2ccccc2c1=O	i	.
Cc1nc2scc(CC(=O)N3CCOCC3)n2c(=O)c1-c1cc(C)n(-c2ccc(C(C)C)cc2)n1	25µM*	5
CCC(=O)N1CCc2cc(Br)cc(S(=O)(=O)NCCCN(CC)Cc3ccccc3)c21	i	.
COc1c(Br)cc(Br)cc1/C=C(\C#N)c1nc2ccccc2[nH]1	i	.
O=C(Nc1ccc(F)c(Cl)c1)c1ccc[n+]([O-])c1	i	.
Cc1noc2c(Nc3ccc(C(N)=O)cc3)cc(-c3ccc(F)cc3)nc12	16µM*	7
COc1cc(B(O)O)ccc1Cl	i	.
CCn1cc(CN2CCCC(CNS(=O)(=O)c3ccc(OC)cc3)C2)cn1 (stereo not given)	i	.
CCCn1c(=O)n(CC(=O)Nc2ccc(Oc3ccccc3)cc2)c(=O)c2c1nc(C)n2CCOC	i	.
O=C(NCc1nnc2ccc(-c3ccc(Cl)cc3)nn12)c1cccc2[nH]ccc12	i	1
CN(CC(=O)NC1CC1)c1nc(-c2ccsc2)nc2ccccc12	i	.
CCN1CCN(C(=O)c2ccc(-n3nc(C)c(-c4ccc(F)cc4)c3NC(C)=O)cc2)CC1	i	.
COc1ccc(CCNC(=O)CCc2c(C)nn(CC(C)C)c2C)cc1OC	i	.
Cn1cc(-c2cc3c(ccn3C)c(C(=O)NCCc3cnc[nH]3)n2)cn1	i	19
O=C(C1CC1)N1CCN(Cc2ccccc2-c2cccnc2)CC1	.	6
N[C@@H](Cc1cc(I)c(Oc2cc(I)c(O)c(I)c2)c(I)c1)C(=O)O	.	-25
O=C(Cc1cccs1)N1CCCn2cc(-c3ccccc3F)nc21	?	3
C[C@@H](NC(=O)C[C@@H]1c2nc(-c3cccnc3)sc2C[C@@H]2[C@](C)(CO)[C@H](O)CC[C@]21C)c1ccccc1	32µM*	-4
SMILES	KDM5B inhibitor	IP6K1 inh
O=C(Nc1ccc(Cl)cc1)c1nc2c(o1)CCN(Cc1ccc3cn[nH]c3c1)CC2	35µM*	2
CN1CCCN(C(=O)c2cc3cc(Br)ccc3oc2=O)CC1	i	.
COc1cccc(Nc2ncc3c(n2)C(C)(C(=O)Nc2nc(C)cs2)CC3)c1 (stereo not given)	35µM*	-10
COc1ccc(NC(=O)c2ccc(S(=O)(=O)N3CCOCC3)o2)cc1	i	.
COc1ccc(OCCOC(=O)C2Cc3ccccc3C(=O)O2)cc1 (stereo not given)	i	.
CN(C)c1ccc(-c2nc(-c3nnn4c3COC(c3ccccc3Cl)C4)no2)cc1 (stereo not given)	25µM*	27
Cc1ccc(-c2cc3c(=O)n(CCNC(=O)c4cccc(Cl)c4)ccn3n2)c(C)c1	28µM*	0
C=CCNC(=O)c1cccc(C(=O)OC)c1	i	.
CC(C)OCCCNc1nc2c(S(=O)(=O)c3ccc(Br)cc3)nnn2c2ccccc12	?	14
Cc1cc(OCC(=O)Nc2ccc3c(c2)OCCO3)c2c(C)c(C)c(=O)oc2c1	i	.
O=C(c1nc(-c2cccnc2)c2ccccn12)N1CCN(c2ncccn2)CC1	i	0
COc1ccc(-c2cc(C(=O)N3CCN(c4ncccn4)CC3)c3cnn(C)c3n2)cc1	.	-3
O=C(NCC1CC1)c1cccc(OC2CN(C3CCN(Cc4ccccc4)CC3)C2)c1	i	-3
CCOc1ccccc1N1CCN(CC(=O)Nc2c(C)cc(C)cc2Cl)CC1	i	.
Cc1c(Cl)cccc1NC(C)C(=O)Nc1ccc(Cl)cn1 (stereo not given)	i	.
c1cn2c(NC3CCCC3)c(-c3ccc(N4CCOCC4)cc3)nc2cn1	i	.
Cc1ccc(C(=O)NC2CCN(c3cc(-c4cccs4)[nH]n3)C2)c(C)c1 (stereo not given)	?	-3
CC1(/[N+]([O-])=C/c2ccco2)CCCCC1=O (stereo not given)	i	.
COc1ccc2c(c1)CCN=C2C[C@H]1CN(C(=O)c2c(C)noc2C)CC[C@H]1CC(=O)O	22µM*	7
Cc1ccc(-c2c(C(=O)NCc3ccc(Cl)cc3)nc3sccn23)cc1	.	11
COCc1ccc(C(=O)N[C@@H]2COCC[C@@H]2OCc2c(C)noc2C)o1	i	-10
CCCc1ccc(S(=O)(=O)N2CCc3nc4cc[nH]n4c(=O)c3C2)cc1	14µM*	0
COc1ccc(-n2cc(CN3CCCC(O)C3)c(-c3cccc(F)c3)n2)cc1 (stereo not given)	22µM*	-1
O=C(Nc1ccc(-c2nnc3n2CCCC3)cc1)c1cc(-c2ccccc2)n[nH]1	32µM*	-4
O=S(=O)(c1cccc(F)c1)N1CCC2(CC1)CC(Cc1nc(C3CC3)no1)CCO2 (stereo not given)	i	-3
SMILES	KDM5B inhibitor	IP6K1 inh
CCOC(=O)c1ccc(NC(=O)CSc2ncc(S(=O)(=O)c3ccc(C)c(Cl)c3)c(=O)[nH]2)cc1	i	-49*
CCCNC(=O)N1CCN2C(=O)c3cc(-c4ccccc4F)ccc3NC(=O)[C@@H]2C1	?	0
Cc1cc(C(=O)OCC(=O)NC(=O)NC(C)(C)C)c2ccccc2n1	i	.
CN(Cc1cccnc1)c1ccc2ncc(Nc3cccc(N[S+](C)(=O)[O-])c3)n2n1	18µM*	6
CCC(NC(=O)c1ccc2nc(-c3ccc(F)cc3)cn2c1)c1cccnc1 (stereo not given)	28µM*	-5
CNC(=O)CCn1ncc2cc(OCc3ccccc3-c3cccc(O)c3)ccc21	i	5
COCCN(C)C(=O)c1ccc2c(c1)NC(C)(CCCCc1ccccc1)CO2 (stereo not given)	i	-1
CCC#CCN1CCc2ccccc2N(CC(O)COc2ccc(OC)cc2)CCC1=O (stereo not given)	.	0
O=C(OCc1ccccc1)N1CCC2(CC1)C(=NC1CCCCC1)NC(=O)N2c1cccnc1	28µM*	2
O=C(NCCc1ccccc1F)c1ccc2nnc(-c3cc[nH]c3)n2c1	.	-3
COc1ccc(-c2ccc3nnc(CNC(=O)COc4ccc(F)cc4)n3n2)cc1	28µM*	8
COc1ccc(-c2ccc(C(=O)N3CCN(C(=O)c4ccccc4)CC3)cc2)nn1	.	-1
O=C(NCc1ccc(F)cc1)c1nc(-c2ccc(Cl)cc2Cl)c2cnccn12	56µM*	12
CC(=O)NCC(=O)N1CCCn2cc(-c3cccc(C#N)c3)nc21	i	10
